About 83,000 compounds went through this panel and 20% of them were active in at least one assay; those are over-represented in the sample as a whole.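 In brief: 96-well plates, 48 h treatment, single concentration, percent growth endpoint.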 Unmarked numbers belong to inactive results. The source made the active and inactive calls. Rule for the calls: active = growth percent below 10; inactive = the rest.

For one assay, the system named is SNB-75 CNS. Briefly: NCI-60 one-dose screen, 48 h (100 = growth as untreated, 0 = no growth, -100 = all killed). As to conditions: 10 µM unless noted.
With `Clc1ccc(/C=C/c2nc(Nc3ccc(Cl)cc3)c3ccccc3n2)cc1`, the growth was 93.6%.
`CCOC(=O)c1c(C)nc2c(c1N)/C(=C/c1ccc(OC)cc1)C(=O)N2Cc1ccc(F)cc1`: the growth is -13.7% (active).
The same measure, in the same setting: the same measure for `CCCCN1CCN(c2ccc3nc(-c4ccc5nc(-c6cc(OC)c(OC)c(OC)c6)[nH]c5c4)[nH]c3c2)CC1`: 38.7%.
Consider `O=C1CCC(N2C(=O)c3cccc(NCCCC4CCN(CCNC(=O)c5cc6c(o5)C(=O)c5ccccc5C6=O)CC4)c3C2=O)C(=O)N1` (stereo not drawn), for which the growth is -99.2% (active).
Turning to `COc1ccc(-c2cncnc2N)cc1OC`, the growth was 88.3%.
For `O=S(=O)(NCCNc1cc(-c2c(-c3cccc(O)c3)nc3sccn23)ccn1)c1ccc(Br)cc1`, the growth was 26.3%.
The same measure, in the same setting: then `CC(=O)c1sc(-c2ccccc2)cc1N`, with 99.5%.
For `Nc1c(C(=O)c2ccccc2)nnc2ncnn12`, the growth was 96.9%.
Still for that read-out and setting: the same measure for `CCNCCNc1cc(-c2ccc(C#N)cc2)c(C#N)c2nc3ccccc3n12`: -20.4% (active); for `Fc1ccc(Nc2nc(Nc3ccc(-c4nc5ccccc5[nH]4)cc3)c3cn[nH]c3n2)cc1`: 83.3%; for `COc1c(C)cnc(CSc2nc(-c3ccc(C)cc3)cn2-c2ccc(Cl)cc2)c1C`: 98.7%.
Take `Cc1c2c(cn1Cc1ccccc1)CCc1cn[nH]c1-2`: the growth was 92.2%.
Turning to `COc1ccc(O)c(-c2cc(-c3ccccc3)c(C#N)c(=O)[nH]2)c1`, the growth is 93.8%.
For `CC(=O)Nc1ccc(C(=O)/C=C/c2ccccc2)cc1`, the growth is 75.9%.
The same measure, in the same setting: then `CCCCCCCC/C=C/CCCCCCCC1=NCC[N+]1(CCO)CCO`, with 63.2%; and `Cc1nc(Nc2ccc(NC(=S)Nc3ccccc3)cc2)nc2nc(Nc3cccc(Cl)c3)[nH]c(=O)c12`, with 84.7%.
In the case of `O=[N+]([O-])c1ccc(-c2cc3c(Nc4ccc(Sc5nc6ccccc6s5)c(Cl)c4)ncnc3s2)cc1`, the growth was 83.9%.
Still for that read-out and setting: the same measure for `CC(=[N-])N1CCC[C@@H](Nc2c3ccccc3nc3ccccc23)C1.[Cl][Pt].[NH-]CCC[NH-]`: 3.22% (active); for `OC(c1cccc(OCc2ccccc2)c1)c1nnc(-c2ccccc2)o1` (stereo not drawn): 94.2%.
Same read-out and setting: then `COc1ccc(-c2nnc(SCC(=O)NC3=NN=C(c4ccccc4)CS3)o2)cc1`, with 88.1%; and `CC(=O)Nc1cccc(C2=CC(c3ccc(C)cc3)n3ncnc3N2)c1` (stereo not drawn), with 94.2%; and `CC(C)OC(=O)NNC(=O)c1ccncc1`, with 91%.
On the same count and under the same terms, then `O=C(CC1Sc2ccccc2NC1=O)NNc1ccc(F)cc1` (stereo not drawn), with 73.3%; and `CCCCCCCSc1ccc(C(=O)O)cc1`, with 71.2%; and `CC(c1ccc(-n2cccn2)cc1)c1cnc(N2CCc3ccc(C(N)=O)cc3C2)s1` (stereo not drawn), with 76.1%.
As to `CCN(CC)CCCNC(=O)c1ccc(N)cc1`, the growth was 95.5%.
Turning to `CSc1nc2sc3cc(Cl)ccc3n2c(=N)c1C#N`, the growth is 26%.
Regarding `CCNCCNc1cc(C2CCCC2)c(C#N)c2nc3ccccc3n12`, the growth is -33.3% (active).
The same measure, in the same setting: then `COc1cc2oc3cc(C)oc(=O)c3c2cc1OC`, with 103%.
As for `Cc1nc(Nc2cccc(NC(=O)Nc3ccc(Cl)cc3)c2)c2ccccc2n1`, the growth was 85.3%.
`CCc1c(C(=O)N[C@@H]2c3cc(Cl)ccc3CC[C@@H]2O)[nH]c(C)c1C(C)=O`: the growth was 76.4%.
The same measure, in the same setting: then `O=C(CC12CC3CC(CC(C3)C1)C2)NCCOCCOCCOCCNC(=O)c1cc2c(o1)C(=O)c1ccccc1C2=O`, with -98.9% (active); and `Cc1cc2c(F)c(Oc3ncnc(Nc4ccc(N5C[C@@H](C)N[C@@H](C)C5)cc4)c3C#N)cc(F)c2[nH]1`, with -28.2% (active); and `COc1ccc(NC(=O)c2cccc(-c3cc(=O)c4c(O)c(OC)c(OC)cc4o3)c2)cc1`, with -5.24% (active).
For the compound `Nc1c(-c2nc3ccc(Br)cc3c(=O)[nH]2)nnn1-c1ccccc1`, the growth is 79.5%.
`CCOc1cc(N)ccc1C(=O)NCCCN(CC)CC`: the growth is 85%.
For `CCN(CC)S(=O)(=O)c1ccc(O)c(NC(=O)c2[nH]c(C)c(C(C)=O)c2CCc2ccc(Cl)cc2)c1`, the growth is 52.1%.
On the same count and under the same terms, then `C=CC(=O)Nc1cccc(C)c1Nc1cc(-c2cccnc2Cc2c(C)c(OC)cc(OC)c2C)ncn1`, with 23.9%; and `CC(C)c1ccc(C(=O)OC(=O)c2ccc(C(C)C)cc2)cc1`, with 88.6%.

Another assay deals with SNB-19 CNS. The assay is described as above. The note with it: 10 µM unless noted.
Take `Clc1ccc(/C=C/c2nc(Nc3ccc(Cl)cc3)c3ccccc3n2)cc1`: the growth was 100%.
Same read-out and setting: the same measure for `CCOC(=O)c1c(C)nc2c(c1N)/C(=C/c1ccc(OC)cc1)C(=O)N2Cc1ccc(F)cc1`: -67.4% (active).
The same measure, in the same setting: then `CCCCN1CCN(c2ccc3nc(-c4ccc5nc(-c6cc(OC)c(OC)c(OC)c6)[nH]c5c4)[nH]c3c2)CC1`, with 71.9%.
Same read-out and setting: then `O=C1CCC(N2C(=O)c3cccc(NCCCC4CCN(CCNC(=O)c5cc6c(o5)C(=O)c5ccccc5C6=O)CC4)c3C2=O)C(=O)N1` (stereo not drawn), with -96% (active).
For the compound `COc1ccc(-c2cncnc2N)cc1OC`, the growth was 108%.
Same read-out and setting: then `O=S(=O)(NCCNc1cc(-c2c(-c3cccc(O)c3)nc3sccn23)ccn1)c1ccc(Br)cc1`, with 66.1%; and `CC(=O)c1sc(-c2ccccc2)cc1N`, with 94.5%; and `Nc1c(C(=O)c2ccccc2)nnc2ncnn12`, with 105%.
For the compound `CCNCCNc1cc(-c2ccc(C#N)cc2)c(C#N)c2nc3ccccc3n12`, the growth is 51%.
For `Fc1ccc(Nc2nc(Nc3ccc(-c4nc5ccccc5[nH]4)cc3)c3cn[nH]c3n2)cc1`, the growth is 87.6%.
`COc1c(C)cnc(CSc2nc(-c3ccc(C)cc3)cn2-c2ccc(Cl)cc2)c1C`: the growth was 93.7%.
For `Cc1c2c(cn1Cc1ccccc1)CCc1cn[nH]c1-2`, the growth was 86.9%.
`COc1ccc(O)c(-c2cc(-c3ccccc3)c(C#N)c(=O)[nH]2)c1`: the growth is 103%.
As to `CC(=O)Nc1ccc(C(=O)/C=C/c2ccccc2)cc1`, the growth was 80.5%.
As to `CCCCCCCC/C=C/CCCCCCCC1=NCC[N+]1(CCO)CCO`, the growth was 73.7%.
On to `Cc1nc(Nc2ccc(NC(=S)Nc3ccccc3)cc2)nc2nc(Nc3cccc(Cl)c3)[nH]c(=O)c12`, for which the growth is 102%.
`O=[N+]([O-])c1ccc(-c2cc3c(Nc4ccc(Sc5nc6ccccc6s5)c(Cl)c4)ncnc3s2)cc1`: the growth was 23.7%.
As for `CC(=[N-])N1CCC[C@@H](Nc2c3ccccc3nc3ccccc23)C1.[Cl][Pt].[NH-]CCC[NH-]`, the growth was 53.3%.
For the compound `OC(c1cccc(OCc2ccccc2)c1)c1nnc(-c2ccccc2)o1` (stereo not drawn), the growth is 99.4%.
As for `COc1ccc(-c2nnc(SCC(=O)NC3=NN=C(c4ccccc4)CS3)o2)cc1`, the growth was 90.8%.
Turning to `CC(=O)Nc1cccc(C2=CC(c3ccc(C)cc3)n3ncnc3N2)c1` (stereo not drawn), the growth was 91.1%.
In the case of `CC(C)OC(=O)NNC(=O)c1ccncc1`, the growth was 105%.
The same measure, in the same setting: then `O=C(CC1Sc2ccccc2NC1=O)NNc1ccc(F)cc1` (stereo not drawn), with 84.5%.
In the case of `CCCCCCCSc1ccc(C(=O)O)cc1`, the growth was 95.4%.
The same measure, in the same setting: the same measure for `CC(c1ccc(-n2cccn2)cc1)c1cnc(N2CCc3ccc(C(N)=O)cc3C2)s1` (stereo not drawn): 85.4%.
On to `CCN(CC)CCCNC(=O)c1ccc(N)cc1`, for which the growth was 102%.
As for `CSc1nc2sc3cc(Cl)ccc3n2c(=N)c1C#N`, the growth is 81.8%.
For `CCNCCNc1cc(C2CCCC2)c(C#N)c2nc3ccccc3n12`, the growth is 36.8%.
On to `COc1cc2oc3cc(C)oc(=O)c3c2cc1OC`, for which the growth is 86.8%.
As to `Cc1nc(Nc2cccc(NC(=O)Nc3ccc(Cl)cc3)c2)c2ccccc2n1`, the growth is 99.9%.
`CCc1c(C(=O)N[C@@H]2c3cc(Cl)ccc3CC[C@@H]2O)[nH]c(C)c1C(C)=O`: the growth is 97.2%.
In the case of `O=C(CC12CC3CC(CC(C3)C1)C2)NCCOCCOCCOCCNC(=O)c1cc2c(o1)C(=O)c1ccccc1C2=O`, the growth was -0.887% (active).
The same measure, in the same setting: the same measure for `Cc1cc2c(F)c(Oc3ncnc(Nc4ccc(N5C[C@@H](C)N[C@@H](C)C5)cc4)c3C#N)cc(F)c2[nH]1`: 37.4%; for `COc1ccc(NC(=O)c2cccc(-c3cc(=O)c4c(O)c(OC)c(OC)cc4o3)c2)cc1`: 61.6%; for `Nc1c(-c2nc3ccc(Br)cc3c(=O)[nH]2)nnn1-c1ccccc1`: 70.6%.
In the case of `CCOc1cc(N)ccc1C(=O)NCCCN(CC)CC`, the growth is 102%.
Still for that read-out and setting: then `CCN(CC)S(=O)(=O)c1ccc(O)c(NC(=O)c2[nH]c(C)c(C(C)=O)c2CCc2ccc(Cl)cc2)c1`, with 47.1%; and `C=CC(=O)Nc1cccc(C)c1Nc1cc(-c2cccnc2Cc2c(C)c(OC)cc(OC)c2C)ncn1`, with 23.3%.
`CC(C)c1ccc(C(=O)OC(=O)c2ccc(C(C)C)cc2)cc1`: the growth is 107%.

The values above are taken from PubChem BioAssay (NCI).
